Test results reported in PubChem BioAssay (NCI).
This is part of a sample that, as a whole, favours compounds with a hit. Of some 83,000 tested, about 20% had one in any assay.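 Interpretation: 100, growth as untreated; towards 0, rising growth inhibition; 0, no net growth; 0 to -100, cell death. Compounds scoring below 10 were considered active.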 Values without a mark were called inactive. Activity calls are given as the source filed them.

Experiments:
Test in all cases: NCI-60 one-dose screen, 48 h (100 = growth as untreated, 0 = no growth, -100 = all killed)
Details in all cases: 10 µM
NCI-H23 lung = test system: NCI-H23 lung
NCI-H226 lung = test system: NCI-H226 lung
NCI-H322M lung = test system: NCI-H322M lung
HOP-62 NSCLC = test system: HOP-62 NSCLC
HOP-92 NSCLC = test system: HOP-92 NSCLC
NCI-H522 lung = test system: NCI-H522 lung
A549/ATCC NSCLC = test system: A549/ATCC NSCLC
786-0 renal = test system: 786-0 renal
COLO 205 colon = test system: COLO 205 colon
DU-145 prostate = test system: DU-145 prostate
K-562 leukemia = test system: K-562 leukemia
MALME-3M melanoma = test system: MALME-3M melanoma
MDA-MB-231 breast = test system: MDA-MB-231 breast
RXF 393 renal = test system: RXF 393 renal
SF-268 CNS = test system: SF-268 CNS
SF-295 CNS = test system: SF-295 CNS
SF-539 CNS = test system: SF-539 CNS
UACC-257 melanoma = test system: UACC-257 melanoma
M14 melanoma = test system: M14 melanoma
NCI-H460 lung = test system: NCI-H460 lung

Row | Compound | growth (NCI-H23 lung) | growth (NCI-H226 lung) | growth (NCI-H322M lung) | growth (HOP-62 NSCLC) | growth (HOP-92 NSCLC) | growth (NCI-H522 lung) | growth (A549/ATCC NSCLC) | growth (786-0 renal) | growth (COLO 205 colon) | growth (DU-145 prostate) | growth (K-562 leukemia) | growth (MALME-3M melanoma) | growth (MDA-MB-231 breast) | growth (RXF 393 renal) | growth (SF-268 CNS) | growth (SF-295 CNS) | growth (SF-539 CNS) | growth (UACC-257 melanoma) | growth (M14 melanoma) | growth (NCI-H460 lung)
1 | O=c1oc2ccc(-c3ccc(F)cc3F)cc2c(=O)n1-c1ccc(Cl)c(C(F)(F)F)c1 | -42.7% (active) | -18.8% (active) | -2.17% (active) | -18.8% (active) | -19.4% (active) | -12.6% (active) | 15% | 7.66% (active) | -81.3% (active) | 14.2% | 10.1% | -26.7% (active) | -19.8% (active) | -14.3% (active) | 12% | -74% (active) | -7.49% (active) | -5.73% (active) | 21.5% | 
2 | O=C(c1ccc(Cl)cc1)C1[C@H](c2ccc(Br)cc2)[C@@H](c2ccccc2)NC12C(=O)Nc1ccc(Br)cc12 (stereo partly drawn) | -92.7% (active) | -90.5% (active) | -59.3% (active) | -80.3% (active) | -72.7% (active) | -82% (active) | -51.5% (active) | -80.4% (active) | -88.2% (active) | -43.2% (active) | -37.6% (active) | -95.5% (active) | -96.1% (active) | -94.8% (active) | -28.6% (active) | -97.2% (active) | -88.8% (active) | -71.3% (active) | 3.03% (active) | 
3 | COc1cc(Cn2c(C(F)(F)F)cc3c(Cl)ncnc32)ccn1 | -66.6% (active) | 72.2% | -73.3% (active) | 32.1% | 49.1% | 56% | 92.6% | 93.3% | 79.9% | -100% (active) |  | 71.2% | 10.7% | 32.9% | -11% (active) | 95% | 59.9% | 30.1% | -25.6% (active) | 
4 | Nc1n[nH]c2cccc(C#Cc3cccc(NC(=O)Nc4cc(C(F)(F)F)cc(C(F)(F)F)c4)c3)c12 | -88.4% (active) | -52.6% (active) | -22.4% (active) |  | -71.5% (active) | -58.4% (active) | -35.3% (active) | -20.3% (active) | -77.5% (active) | 7.02% (active) | -57.4% (active) | -67.6% (active) | -93.4% (active) | -70.9% (active) | -2.88% (active) | -75.3% (active) | -73% (active) | -57.3% (active) | -9.94% (active) | -56.8% (active)
5 | C#CCNC(=O)CCC(=O)OC[C@]12CC[C@@H](C(=C)C)[C@@H]1C1CC[C@@H]3[C@@]4(C)CCCNC(C)(C)[C@@H]4CC[C@@]3(C)[C@]1(C)CC2 (stereo partly drawn) | -91.8% (active) | -80.8% (active) | 39.2% | -23.9% (active) | -14.4% (active) | -82.7% (active) | -76.5% (active) | -58.3% (active) | -83% (active) | 17.8% | 3.14% (active) | -93.6% (active) | -47.9% (active) |  | 42.8% | -85.5% (active) | -99.3% (active) | -78.4% (active) | -80.4% (active) | 
6 | CC1=C(c2cc(-c3ccc(Cl)cc3)c(C#N)c(N)n2)C(c2ccccc2)NC(=S)N1 (stereo not drawn) | 76.1% | 64.4% | 96.4% | 81.3% | 105% | 49.4% | 90.1% | 67% | 80.5% | 51.3% | 36.9% | 4.96% (active) | 51.9% |  | 51% | 78.1% | 39.9% | 77.7% | 49.8% | 
7 | O=C(CNc1nc(-c2ccccc2)cs1)Nc1ccc([N+](=O)[O-])cc1 | -6.85% (active) | 29.4% | 6.59% (active) | 33.3% | 42.8% | -74.6% (active) | 42.8% | 16% | -83.3% (active) | 45.2% | 9.52% (active) | -66.6% (active) | -13.4% (active) |  | 38.4% | 26% | -28.2% (active) | 39.5% | 30.2% | 
8 | Cc1ccc(F)cc1N/C=c1\s/c(=C(\C#N)C(=O)Nc2ccccc2)n(-c2ccccc2)c1=O | 58% | 20.3% | 81.8% | 51.8% | 27.6% | 74.7% | 37.7% | 34.6% | 99% | 54.5% | 83.4% | 53% | 2.68% (active) | 6.54% (active) | 69.5% | 47.8% | 27% | 99% | 82.4% | 
